Entries with a potency or affinity are not part of this list. Results filed as inconclusive are left out. Calls of active or inactive are those of the source.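 Rule for the calls: active = raises choline transporter activity at one or more tested doses and gives a fitted dose-response curve; inconclusive = no clear call, values can overlap the other calls; inactive = no choline transporter activation at any dose, or no curve.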
Each compound was assayed against High affinity choline transporter 1 (Homo sapiens) (UniProt Q9GZV3) (assay: human choline transporter potentiators, potency – cell-based, 10-point CRC, membrane potential dye, dose response (AID 602376)). Settings: HEK293-CHT, choline-induced membrane potential dye, cells express CHT LV-AA mutant; series mostly up to 67 µM.
High affinity choline transporter 1 (Homo sapiens), sequence (Q9GZV3 whole entry, looked up): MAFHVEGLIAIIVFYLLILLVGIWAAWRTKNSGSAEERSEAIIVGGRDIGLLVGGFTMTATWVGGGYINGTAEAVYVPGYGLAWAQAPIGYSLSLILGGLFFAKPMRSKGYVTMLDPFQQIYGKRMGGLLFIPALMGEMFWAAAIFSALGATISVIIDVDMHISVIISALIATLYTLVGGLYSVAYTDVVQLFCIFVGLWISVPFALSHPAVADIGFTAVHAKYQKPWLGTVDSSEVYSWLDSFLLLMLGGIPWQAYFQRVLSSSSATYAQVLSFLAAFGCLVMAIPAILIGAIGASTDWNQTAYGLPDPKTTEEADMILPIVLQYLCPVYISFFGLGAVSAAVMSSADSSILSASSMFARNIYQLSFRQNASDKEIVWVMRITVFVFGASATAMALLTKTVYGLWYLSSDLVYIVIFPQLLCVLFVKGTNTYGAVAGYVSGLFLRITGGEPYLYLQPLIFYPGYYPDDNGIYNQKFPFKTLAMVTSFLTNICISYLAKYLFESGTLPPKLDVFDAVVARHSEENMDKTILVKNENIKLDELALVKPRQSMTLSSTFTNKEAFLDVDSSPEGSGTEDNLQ

outcome, inactive:
CC(C)CCC(CCNCc1ccccn1)c1ccc(Cl)cc1 (centres undefined)
Cc1cccc2c(=O)cc(C)n(CC(=O)N3CCOCC3)c12
N#Cc1c(N)oc(-c2ccco2)c1-c1ccco1
CCOC(=O)c1c(NC(=O)CSc2nc3ccccc3o2)sc(C(C)=O)c1C
CCCC(=O)N1c2ccccc2C(=C2SC(C(=O)OC)=C(C(=O)OC)S2)C(=S)C1(C)C
CCOC(=O)C1CCN(C(=O)CCc2nnc3ccc(N4CCN(C)CC4)nn23)CC1
Cc1nc(N(C)Cc2ccccc2)c2c(C)c(C)sc2n1
COc1ccc(C(C)=O)cc1CSc1nc2ccccc2c(=O)n1-c1ccccc1C
CCc1cccc(OCCn2nc(C(=O)O)c3ccccc3c2=O)c1
Cc1noc(C)c1CSc1nc2ccccc2c(=O)n1-c1ccccc1
Cn1c(=O)c2c(nc(CN3CCCCC3)n2CCc2ccccc2)n(C)c1=O
Cc1ccc(-n2c(SCCN)nnc2-c2cccc(C)c2)cc1
COc1ccc(-c2csc3nc(C)nc(N4CCCCC4)c23)cc1OC
Cc1cccc2nc(-c3cccnc3)c(NCCC(C)C)n12
CCCCn1c(=N)n(CC(O)COc2ccccc2)c2ccccc21 (centres undefined)
COc1cccc(C(c2nnnn2Cc2ccco2)N2CCN(c3cccc(C)c3C)CC2)c1OC (centres undefined)
CN1CCN(CCCn2cnc3c(=O)oc4ccccc4c32)CC1
O=C1CCCCCCCCCC/C(=N\O)CCCO1
CC(C)(C)N(NC(=O)c1ccccc1)C(=O)c1cccc(C(=O)N(NC(=O)c2ccccc2)C(C)(C)C)c1

From PubChem BioAssay AID602376 (Johns Hopkins Ion Channel Center, 2012)
